# Assay results reported in the supplement of paper PMC8728848.
# Only a selection was taken, and the strongest signals are over-represented in it overall.
# B1: PX9961C-bth-497-22-497 (Bacteroides thetaiotaomicron) (protein)
# chain: DWLDLNTTSSVETGQAIVTLDDAQIALNGIYRLASGHSYYGDNYWYYGDCRAADVQARITKGDGKRVSPYYEYNVLASDNLNIVLPWNTVYKVIRQTNNLIQKIESGSIQSSDTKELNRIKSEALVMRGLSLFNLTRLFGMPYTNDKGASLGVPIETSPSDPTHKPSRSTVAQCYEQVVSDMSNALSGLRQETSNGYINYWAAQALLSRVYLNMGEYQKAYDAATDVIKNNGGRYQLYSYEEYPNVWGQDFQSESLFELYITLSEPSGGTGGEGAPMVYANEATVDWNNLILSEDFLNLLNEDPKDVRHCLTKESVIENNTGLPAAAMHEKVYLAKFPGKTGDDPKTNNICIIRLSEVYLNAAEAGLKKGTDIEEAQGYLNDIISRRTTDTSQQVSTETFTLDRILKERRKELVGEGEVFYDYLRNGLAIERKGSWHLETLKASNAQKIEATDLRIALPIPQSEIDANPNIQQNPR
# Tests used:
# Assay in all cases: glycan array binding signal (z-score within array); higher = stronger binding
# Settings in all cases: glycan notation: IUPAC condensed, linker removed
# [1] = target: Fuc(a1-2)Gal(b1-3)GalNAc(a1-3)[Fuc(a1-2)]Gal(b1-4)GlcNAc
# In short: (§1)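 Columns mapping to the same glycan were averaged after glycan names were converted to IUPAC-condensed notation. The data come from 3228 arrays in the Consortium for Functional Glycomics database, limited to those with an available protein sequence. Binding is reported as a within-array Z-score averaged across arrays of one protein sequence and across linkers.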
# [2] = target: Fuc(a1-2)Gal(b1-3)GlcNAc(b1-3)[Fuc(a1-2)Gal(b1-3)GlcNAc(b1-6)]GalNAc
# In short: as §1
# [3] = target: Fuc(a1-2)Gal(b1-4)[Fuc(a1-3)]GlcNAc(b1-3)Gal(b1-4)[Fuc(a1-3)]GlcNAc(b1-3)Gal(b1-4)[Fuc(a1-3)]GlcNAc
# In short: as §1
# [4] = target: Fuc(a1-2)Gal(b1-4)[Fuc(a1-3)]GlcNAc(b1-3)[Neu5Ac(a2-6)Gal(b1-4)GlcNAc(b1-6)]Gal(b1-4)Glc
# In short: as §1
# [5] = target: Fuc(a1-2)Gal6S(b1-4)Glc
# In short: as §1
# [6] = target: Fuc(a1-2)[Gal(a1-3)]Gal(b1-3)GalNAc
# In short: as §1
# [7] = target: Fuc(a1-2)[Gal(a1-3)]Gal(b1-3)GlcNAc(b1-2)Man(a1-3)[Fuc(a1-2)[Gal(a1-3)]Gal(b1-3)GlcNAc(b1-2)Man(a1-6)]Man(b1-4)GlcNAc(b1-4)GlcNAc
# In short: as §1
# [8] = target: Fuc(a1-2)[Gal(a1-3)]Gal(b1-4)GlcNAc(b1-3)[Fuc(a1-2)[Gal(a1-3)]Gal(b1-4)GlcNAc(b1-6)]GalNAc
# In short: as §1
# [9] = target: Fuc(a1-2)[Gal(a1-3)]Gal(b1-4)[Fuc(a1-3)]GlcNAc(b1-3)GalNAc
# In short: as §1
# [10] = target: Fuc(a1-2)[GalNAc(a1-3)]Gal(b1-3)GlcNAc
# In short: as §1
# [11] = target: Fuc(a1-3)[Gal(b1-4)]GlcNAc(b1-2)Man
# In short: as §1
# [12] = target: Fuc(a1-3)[Gal(b1-4)]GlcNAc(b1-6)GalNAc
# In short: as §1
# [13] = target: Fuc(a1-3)[GalNAc(b1-4)]GlcNAc
# In short: as §1
# [14] = target: Gal(a1-3)Gal(b1-4)GlcNAc(b1-3)GalNAc
# In short: as §1
# [15] = target: Gal(a1-3)[Gal(a1-4)]Gal(b1-4)GlcNAc
# In short: as §1
# [16] = target: Gal(b1-3)GalNAc(a1-3)[Fuc(a1-2)]Gal(b1-4)GlcNAc
# In short: as §1
# [17] = target: Gal(b1-3)GlcNAc(b1-2)[Gal(b1-3)GlcNAc(b1-6)]Man(a1-6)[Gal(b1-3)GlcNAc(b1-2)Man(a1-3)]Man(b1-4)GlcNAc(b1-4)GlcNAc
# In short: as §1
# [18] = target: Gal(b1-3)GlcNAc(b1-6)GalNAc
# In short: as §1
# [19] = target: Gal(b1-3)[Fuc(a1-4)]GlcNAc(b1-6)GalNAc
# In short: as §1
# [20] = target: Gal(b1-4)GalNAc(a1-3)[Fuc(a1-2)]Gal(b1-4)GlcNAc
# In short: as §1
# [21] = target: Gal(b1-4)GlcNAc(b1-2)Man(a1-6)Man(b1-4)GlcNAc(b1-4)GlcNAc
# In short: as §1
# [22] = target: Gal(b1-4)GlcNAc(b1-3)Gal(b1-4)GlcNAc(b1-2)Man(a1-3)[Gal(b1-4)GlcNAc(b1-3)Gal(b1-4)GlcNAc(b1-2)Man(a1-6)]Man(b1-4)GlcNAc(b1-4)GlcNAc
# In short: as §1
# [23] = target: Gal(b1-4)GlcNAc(b1-3)Gal(b1-4)GlcNAc(b1-2)[Gal(b1-4)GlcNAc(b1-3)Gal(b1-4)GlcNAc(b1-6)]Man(a1-6)[Gal(b1-4)GlcNAc(b1-3)Gal(b1-4)GlcNAc(b1-2)Man(a1-3)]Man(b1-4)GlcNAc(b1-4)GlcNAc
# In short: as §1
# [24] = target: Gal(b1-4)GlcNAc(b1-3)Gal(b1-4)GlcNAc(b1-2)[Gal(b1-4)GlcNAc(b1-3)Gal(b1-4)GlcNAc(b1-6)]Man(a1-6)[Gal(b1-4)GlcNAc(b1-3)Gal(b1-4)GlcNAc(b1-2)Man(a1-3)]Man(b1-4)GlcNAc(b1-4)[Fuc(a1-6)]GlcNAc
# In short: as §1
# [25] = target: Gal(b1-4)GlcNAc(b1-3)Gal(b1-4)GlcNAc(b1-3)Gal(b1-4)GlcNAc(b1-3)Gal(b1-4)GlcNAc(b1-2)[Gal(b1-4)GlcNAc(b1-3)Gal(b1-4)GlcNAc(b1-3)Gal(b1-4)GlcNAc(b1-3)Gal(b1-4)GlcNAc(b1-6)]Man(a1-6)[Gal(b1-4)GlcNAc(b1-3)Gal(b1-4)GlcNAc(b1-3)Gal(b1-4)GlcNAc(b1-3)Gal(b1-4)GlcNAc(b1-2)Man(a1-3)]Man(b1-4)GlcNAc(b1-4)[Fuc(a1-6)]GlcNAc
# In short: as §1
# [26] = target: Gal(b1-4)GlcNAc(b1-3)Gal(b1-4)GlcNAc(b1-3)Gal(b1-4)GlcNAc(b1-3)Gal(b1-4)GlcNAc(b1-3)Gal(b1-4)GlcNAc(b1-2)[Gal(b1-4)GlcNAc(b1-3)Gal(b1-4)GlcNAc(b1-3)Gal(b1-4)GlcNAc(b1-3)Gal(b1-4)GlcNAc(b1-3)Gal(b1-4)GlcNAc(b1-6)]Man(a1-6)[Gal(b1-4)GlcNAc(b1-3)Gal(b1-4)GlcNAc(b1-3)Gal(b1-4)GlcNAc(b1-3)Gal(b1-4)GlcNAc(b1-3)Gal(b1-4)GlcNAc(b1-2)Man(a1-3)]Man(b1-4)GlcNAc(b1-4)[Fuc(a1-6)]GlcNAc
# In short: as §1
# [27] = target: Gal(b1-4)GlcNAc(b1-6)Gal(b1-4)GlcNAc
# In short: as §1
# [28] = target: Gal3S(b1-3)GlcNAc
# In short: as §1
# [29] = target: Gal3S4S(b1-4)GlcNAc
# In short: as §1
binder,measurement,setting,value
B1,glycan array binding signal (z-score),[1],-0.6
same,glycan array binding signal (z-score),[2],0.12
same,glycan array binding signal (z-score),[3],-0.517
same,glycan array binding signal (z-score),[4],-0.648
same,glycan array binding signal (z-score),[5],-0.078
same,glycan array binding signal (z-score),[6],-0.3
same,glycan array binding signal (z-score),[7],1.08
same,glycan array binding signal (z-score),[8],-0.459
same,glycan array binding signal (z-score),[9],-0.284
same,glycan array binding signal (z-score),[10],-0.776
same,glycan array binding signal (z-score),[11],1.56
same,glycan array binding signal (z-score),[12],0.511
same,glycan array binding signal (z-score),[13],0.598
same,glycan array binding signal (z-score),[14],-0.646
same,glycan array binding signal (z-score),[15],2.48
same,glycan array binding signal (z-score),[16],-0.307
same,glycan array binding signal (z-score),[17],14.1
same,glycan array binding signal (z-score),[18],-0.427
same,glycan array binding signal (z-score),[19],-0.101
same,glycan array binding signal (z-score),[20],-0.203
same,glycan array binding signal (z-score),[21],-0.302
same,glycan array binding signal (z-score),[22],1.26
same,glycan array binding signal (z-score),[23],2.36
same,glycan array binding signal (z-score),[24],2.08
same,glycan array binding signal (z-score),[25],-0.171
same,glycan array binding signal (z-score),[26],7.33
same,glycan array binding signal (z-score),[27],-0.211
same,glycan array binding signal (z-score),[28],-0.219
same,glycan array binding signal (z-score),[29],0.105
